The source made the active and inactive calls. A call without a number means that no potency is given here. The call rests on the fitted dose curve; in most records, active means well fitted inhibition curve with a large enough effect; inconclusive means small, poorly fitted or top-dose-only effect; inactive means flat fitted curve, though single readings scatter.
Tested on: Nanoluciferase (engineered Oplophorus gracilirostris luciferase)
Experiment: Primary Nanoluciferase (NLuc) qHTS assay for identification of artifact compounds. (AID 1845222);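 further: NLuc secreted into diluted conditioned medium of S16 cells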
Conditions: NLuc-conditioned medium, Nano-Glo luminescence, 5 min; series mostly up to 54.1 µM
Method in brief: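 S16 cell supernatant NLuc, 1:55; cpds qHTS; 15 min RT dark; Nano-Glo substrate 1:100, 5 min; luminescence; Hill fit of % inhibition.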

Row | Compound | Potency | activity, negative = inhibition
1 | Cc1nc2ccccc2c(-c2ccc3c4c(ccnc24)CCO3)c1[C@H](OC(C)(C)C)C(=O)O | inactive | 
2 | C/C=C(\C)C1C(C)=CC2CCC(OS(=O)(=O)O)C(C)C2C1/C=C/C=C/C(=O)O (centres undefined) | inactive | 
3 | CC1CC(=O)C2=C(O1)OC1(C)CCC3C(C)(C)C4OC4C(=O)C3(C)C1C2 (centres undefined) | inactive | 
4 | COc1cc(/C=C/C(=O)O[C@@H]2O[C@H](CO)[C@@H](O)[C@H](O)[C@H]2O)ccc1O | inactive | 
5 | C[C@@H]1O[C@@H](O[C@H]2[C@H](O)[C@@H](O[C@@H]3O[C@H](CO)[C@H](O)[C@H](O)[C@H]3O)[C@H](O[C@H]3CC[C@@]4(C)C(CC[C@]5(C)C4CC=C4[C@@H]6CC(C)(C)CC[C@]6(C(=O)O[C@@H]6O[C@H](CO)[C@@H](O)[C@H](O)[C@H]6O)CC[C@]45C)C3(C)C)O[C@@H]2C(=O)O)[C@H](O)[C@H](O)[C@H]1O (some centres undefined) |  | 2.46% [at 11.6 µM] (inactive)
6 | CC(=O)NC(Cc1c[nH]c2ccccc(=O)c12)C(=O)O (centres undefined) | inactive | 
7 | O=C(OC[C@H]1O[C@@H](Oc2ccccc2CO)[C@H](O)[C@@H](O)[C@@H]1O)c1ccccc1 | inactive | 
8 | CCOC(=O)C(CCc1ccccc1)NC1CCCN2CCCC(C(=O)O)N2C1=O (centres undefined) | inactive | 
9 | CC1(C)CC[C@]2(C(=O)O[C@@H]3O[C@H](CO[C@@H]4O[C@H](CO)[C@@H](O)[C@H](O)[C@H]4O)[C@@H](O)[C@H](O[C@@H]4O[C@H](CO)[C@@H](O)[C@H](O)[C@H]4O)[C@H]3O)[C@H](O)C[C@]3(C)C(=CCC4[C@@]5(C)CC[C@H](O[C@@H]6OC[C@@H](O)[C@H](O)[C@H]6O)[C@@](C)(C(=O)O)C5CC[C@]43C)[C@@H]2C1 (some centres undefined) |  | -3.16% [at 11.6 µM] (inactive)

From PubChem BioAssay (NCATS)
